Test systems include NCI-H23 lung; NCI-H226 lung; NCI-H322M lung; HOP-62 NSCLC; NCI-H460 lung; HOP-92 NSCLC; NCI-H522 lung; A549/ATCC NSCLC; 786-0 renal; COLO 205 colon; DU-145 prostate; K-562 leukemia; MALME-3M melanoma; MDA-MB-231 breast; RXF 393 renal; SF-268 CNS; SF-295 CNS; SF-539 CNS; UACC-257 melanoma; M14 melanoma.
Holding throughout (assay): NCI-60 one-dose screen, 48 h (100 = growth as untreated, 0 = no growth, -100 = all killed)
What all share (conditions): 10 µM unless noted

About 83,000 compounds went through this panel and 20% of them were active in at least one assay; those are over-represented in the sample as a whole.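 Testing used 96-well plates and a 48-hour single-concentration exposure. Example: -40 means 40% of the starting cells died.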 A number with no mark means an inactive call. Active and inactive are the calls of the source. Rule for the calls: active = growth percent below 10; inactive = the rest.

Consider `COc1cc(/C=C/C(=O)c2ccc(-n3cc(CN4CCN(c5cc6c(cc5F)c(=O)c(C(=O)O)cn6C5CC5)CC4)nn3)cc2)cc(OC)c1OC`, for which the growth was 77.6% with NCI-H23 lung; 74.8% with NCI-H226 lung; 88.8% in the experiment on NCI-H322M lung; 85.4% in the experiment on HOP-62 NSCLC; 85.9% in the experiment with NCI-H460 lung; 88% in the experiment with HOP-92 NSCLC. Moreover, the growth is 88% in the experiment with NCI-H522 lung; 90.5% with A549/ATCC NSCLC; 72.2% in the experiment on 786-0 renal; 112% in the experiment with COLO 205 colon; 92.3% with DU-145 prostate; 60.7% with K-562 leukemia. Also, the growth was 87.7% in the experiment on MALME-3M melanoma; 66.4% in the experiment with MDA-MB-231 breast; 55.7% in the experiment on RXF 393 renal; 77.2% in the experiment with SF-268 CNS; 81.9% in the experiment on SF-295 CNS; 82.5% with SF-539 CNS. For the same compound, the growth in the experiment with UACC-257 melanoma is 90.1%; in the experiment on M14 melanoma, 88.1%.
Consider `COc1cc2c(c(OC)c1OC)C(=O)CC(c1cccc(C(=O)Nc3ccc(Br)cc3)c1)O2` (stereo not given), for which the growth in the experiment on NCI-H23 lung was 60.3%; in the experiment on NCI-H226 lung it was 37.6%; in the experiment with NCI-H322M lung, 59.9%; with HOP-62 NSCLC, 86%; in the experiment with NCI-H460 lung, 78.8%; with HOP-92 NSCLC it was -8.2% (active). Further, the growth in the experiment on NCI-H522 lung is 48.5%; in the experiment with A549/ATCC NSCLC it was 78.8%; with 786-0 renal it was 71.8%; with COLO 205 colon it was 81.7%; in the experiment with DU-145 prostate, 73%; in the experiment with K-562 leukemia, 6.2% (active). Also, the growth in the experiment with MALME-3M melanoma is 70%; in the experiment with MDA-MB-231 breast, 50.8%; with RXF 393 renal it was 66.5%; in the experiment on SF-268 CNS it was 64.2%; in the experiment with SF-295 CNS it was 63.6%; with SF-539 CNS, 82.8%. Besides, the growth in the experiment with UACC-257 melanoma was 74.7%; in the experiment with M14 melanoma it was 57.7%.
Take `COc1ccc2c(c1)C(c1c[nH]c3ccccc13)(c1c[nH]c3ccccc13)CCO2`: the growth in the experiment on NCI-H23 lung was 53.3%; in the experiment on NCI-H226 lung, 64.1%; in the experiment on NCI-H322M lung, 66.1%; in the experiment on HOP-62 NSCLC it was 49.1%; with NCI-H460 lung it was 47.4%; in the experiment on HOP-92 NSCLC it was 35.6%. In addition, the growth in the experiment with NCI-H522 lung is 6.18% (active); with A549/ATCC NSCLC it was 24.1%; with 786-0 renal, 58.8%; in the experiment on COLO 205 colon, 39.9%; in the experiment with DU-145 prostate, 74.6%; with K-562 leukemia, 29.5%. Besides, the growth in the experiment with MALME-3M melanoma is 88.8%; in the experiment on MDA-MB-231 breast it was 35.1%; in the experiment with RXF 393 renal, 76.1%; in the experiment with SF-268 CNS, 52.2%; with SF-295 CNS it was 36.6%; in the experiment on SF-539 CNS, 71.7%. Besides, the results for the growth with UACC-257 melanoma and in the experiment on M14 melanoma were 48.1% and 39.7%, respectively.
On to `Cc1c2cnccc2c(C)c2c1c1cc(C(=O)O)ccc1n2C`, for which the growth is -32.4% (active) in the experiment on NCI-H23 lung; -25.8% (active) with NCI-H226 lung; -1.54% (active) with NCI-H322M lung; -8.17% (active) in the experiment with HOP-62 NSCLC; 1.58% (active) in the experiment on NCI-H460 lung; -3.06% (active) with HOP-92 NSCLC. The growth with NCI-H522 lung was -47.8% (active); in the experiment on A549/ATCC NSCLC, 8.95% (active); in the experiment on 786-0 renal, 22.3%; in the experiment on COLO 205 colon, -9.71% (active); in the experiment on DU-145 prostate, 4.3% (active); in the experiment with K-562 leukemia, 9.3% (active). Also, the growth was -31.8% (active) in the experiment with MALME-3M melanoma; 3.08% (active) with MDA-MB-231 breast; -72.1% (active) with RXF 393 renal; 0.973% (active) in the experiment with SF-268 CNS; -2.38% (active) in the experiment with SF-295 CNS; -24.5% (active) in the experiment on SF-539 CNS. Also, the growth in the experiment on UACC-257 melanoma is -31.4% (active); in the experiment on M14 melanoma it was -0.906% (active).
`CN(CCNc1ccc(C(=N)N)cc1)c1ccc(C(=N)N)cc1`: the growth is 81.3% in the experiment with NCI-H23 lung; 52.7% in the experiment with NCI-H226 lung; 71% in the experiment on NCI-H322M lung; 112% with HOP-62 NSCLC; 47.9% in the experiment with NCI-H460 lung; 62.7% in the experiment with HOP-92 NSCLC. Further, the growth was 87.6% in the experiment on NCI-H522 lung; 41.9% in the experiment on A549/ATCC NSCLC; 102% with 786-0 renal; 135% with COLO 205 colon; 66.6% in the experiment on DU-145 prostate; 74.4% with K-562 leukemia. Also, the growth in the experiment on MALME-3M melanoma is 84.7%; in the experiment on MDA-MB-231 breast, 91.8%; in the experiment on RXF 393 renal it was 109%; in the experiment on SF-268 CNS, 99.4%; in the experiment on SF-295 CNS, 54.3%; in the experiment on SF-539 CNS it was 101%. For the same compound, the growth was 55.1% with UACC-257 melanoma and 96.1% in the experiment with M14 melanoma.
In the case of `CCCNNC(=O)c1ccc(CNC(=O)/C=C/c2ccccc2)cc1`, the growth with NCI-H23 lung was 50.3% [2.5 µM]; in the experiment with NCI-H226 lung, 73.4% [2.5 µM]; in the experiment with NCI-H322M lung it was 34.5% [2.5 µM]; in the experiment on HOP-62 NSCLC it was 20.3% [2.5 µM]; in the experiment with NCI-H460 lung, 40.2% [2.5 µM]; in the experiment with HOP-92 NSCLC, 25.6% [2.5 µM]. The growth in the experiment with NCI-H522 lung was 38.3% [2.5 µM]; in the experiment on A549/ATCC NSCLC it was 34.8% [2.5 µM]; with 786-0 renal it was 33.1% [2.5 µM]; in the experiment on COLO 205 colon, -16.5% [2.5 µM] (active); with DU-145 prostate, 37% [2.5 µM]; in the experiment with K-562 leukemia it was 15% [2.5 µM]. Moreover, the growth in the experiment on MALME-3M melanoma is 30.1% [2.5 µM]; in the experiment on MDA-MB-231 breast, 55.7% [2.5 µM]; in the experiment with RXF 393 renal, 1.56% [2.5 µM] (active); in the experiment with SF-268 CNS, 52.6% [2.5 µM]; in the experiment with SF-295 CNS, 33.3% [2.5 µM]; in the experiment on SF-539 CNS, 44.2% [2.5 µM]. Further, the results for the growth in the experiment on UACC-257 melanoma and with M14 melanoma were 24.1% [2.5 µM] and 29.9% [2.5 µM], respectively.
On to `CN(C)c1ccc(/C=C/C2=[N+](C)c3ccccc3C2(C)C)cc1`, for which the growth is 5.41% (active) in the experiment with NCI-H23 lung; 29.4% with NCI-H226 lung; 28.7% in the experiment with NCI-H322M lung; 28.7% in the experiment with HOP-62 NSCLC; 20% in the experiment with NCI-H460 lung; -19.9% (active) in the experiment on HOP-92 NSCLC. Further, the growth with NCI-H522 lung was 18.5%; with A549/ATCC NSCLC, 15.3%; in the experiment with 786-0 renal, 25%; in the experiment on COLO 205 colon, -76.2% (active); with DU-145 prostate, 25.3%; in the experiment on K-562 leukemia, 14.2%. Besides, the growth in the experiment with MALME-3M melanoma was -6.64% (active); with MDA-MB-231 breast, 3.11% (active); with RXF 393 renal it was 39.9%; in the experiment on SF-268 CNS, 20.9%; in the experiment on SF-295 CNS, 0.915% (active); in the experiment on SF-539 CNS it was 16.9%. Further, the growth is 12.6% in the experiment on UACC-257 melanoma and 18.4% with M14 melanoma.
Take `COc1c(O[C@@H]2OC(CO)[C@H](O)[C@H](O)C2O)cc2oc3cc(O)c(CC=C(C)C)c(O)c3c(=O)c2c1CC=C(C)C` (stereo not given in full): the growth with NCI-H23 lung was 93.5%; with NCI-H226 lung it was 86.6%; with NCI-H322M lung it was 103%; with HOP-62 NSCLC it was 79%; in the experiment on NCI-H460 lung, 101%; in the experiment with HOP-92 NSCLC, 81.1%. For the same compound, the growth in the experiment with NCI-H522 lung was 64.6%; with A549/ATCC NSCLC, 97.4%; in the experiment on 786-0 renal it was 106%; in the experiment on COLO 205 colon, 96.3%; with DU-145 prostate, 104%; with K-562 leukemia it was 68.5%. For the same compound, the growth with MALME-3M melanoma is 104%; in the experiment with MDA-MB-231 breast, 68.5%; in the experiment on RXF 393 renal, 110%; in the experiment with SF-268 CNS, 92.1%; in the experiment on SF-295 CNS it was 93.2%; with SF-539 CNS, 107%. Besides, the growth in the experiment on UACC-257 melanoma was 91.3%; in the experiment with M14 melanoma it was 86.2%.

The record behind these values is PubChem BioAssay (NCI).
